# In PubChem BioAssay AID504882 (Broad Institute, 2011):
# The whole screen tested about 1,200 compounds, of which about 290 (24%) were called active. Roughly 9% stayed inconclusive and do not appear here. The rule behind the calls is not given here. Not all results are given here. A call without a number means that no potency is given here. Potency and affinity values are given separately.
# Assay: LCL viability reduction – cell-based, plate reader, cherry-picks, set 2, cytotoxicity control, dose response (AID 504882)
# Conditions: EBV lymphoblastoid cells (LCL) viability; series mostly up to 19.5 µM
row,SMILES,outcome
1,O=C(O)c1cccc(Nc2ccnc(Nc3cccc(C(=O)O)c3)n2)c1,inactive
2,COc1ccc(Nc2oc(COc3ccccc3OC)nc2C#N)cc1,inactive
3,Cc1ccc(/C=C/C(=O)C2C(=O)c3ccccc3C2=O)cc1,inactive
4,COc1ccc(-c2nc(CS(=O)CC(=O)NCc3ccc(Cl)cc3)c(C)o2)cc1 (centres undefined),inactive
5,O=C(NCc1ccccc1)c1cccc(COc2ccc3c(c2)CCC3)c1,inactive
6,CC(C)Oc1ccc(C2CC(=O)NC2=O)cc1 (centres undefined),inactive
7,CCCCCc1ccc(-c2ccc(/C=C/C(=O)O)cc2)nc1,inactive
8,O=C(NCCOc1ccccc1)c1ccc2c(c1)OCO2,inactive
9,C(=N\Nc1ccc2ccccc2n1)/c1ccc2c(c1)OCO2,inactive
10,COc1ccc(/C=C2\SC(=O)N(CCCC(=O)Nc3ccc(C(=O)O)cc3)C2=O)cc1,inactive
11,Cc1cc(NC(=O)c2ccc(C)s2)n(-c2nc3ccccc3[nH]2)n1,inactive
12,N=c1c(-c2nc3ccccc3[nH]2)cc(C(=O)c2cccs2)nn1-c1ccccc1,inactive
13,CSc1ccccc1C(=O)N1CCC2(CC1)CC(=O)c1ccccc1O2,inactive
14,CS(=O)(=O)Nc1ccc(C2=NN(S(C)(=O)=O)C(c3ccccc3)C2)cc1 (centres undefined),inactive
15,Cc1cccc(NC(=O)Nc2c(C)n(C)n(-c3ccccc3)c2=O)c1C,inactive
16,CCc1ccccc1NC(=O)COC(=O)c1c(C)nsc1NC,inactive
17,CCc1ccc(/C=C2\SC(=S)N(CCCC(=O)Nc3ccccn3)C2=O)cc1,inactive
18,CCN1CCN(Cc2ccc(NC(=O)c3ccc(C)c(NC(=O)c4ccno4)c3)cc2C(F)(F)F)CC1,inactive
19,CCN1CCN(Cc2ccc(NC(=O)c3ccc(C)c(NC(=O)c4nccn4C)c3)cc2C(F)(F)F)CC1,inactive
20,COC(=O)C(NS(=O)(=O)c1ccc(N2CCCC2=O)cc1)c1ccccc1 (centres undefined),inactive
21,CC(=NNC(=S)N1CCCCCC1)c1cccc2cccnc12,inactive
22,O=C(CSc1nnc(-c2cccc(S(=O)(=O)N3CCOCC3)c2)n1C1CCCCCC1)NCc1ccccc1,inactive
23,N#CC(C#N)c1ccnc2ccccc12,inactive
24,CC(CCc1ccco1)N(C)S(=O)(=O)c1csc(C(N)=O)c1 (centres undefined),inactive
25,CC1CCCN(C(=O)COC(=O)c2n[nH]c3ccccc23)C1 (centres undefined),inactive
26,CCN(C(=O)c1cccc(NC(=O)c2ccccc2)c1)C1CCCCC1,inactive

row,SMILES,outcome
1,Brc1cccc(CSc2nnc(-c3ccncc3)o2)c1,inactive
2,O=c1oc2ccccc2c(O)c1/C=N/c1ccccn1,inactive
3,CCc1nn2cc(-c3ccccc3)nc2s1,inactive
4,O=C(NCC1CCOCC1)c1ccc(OC2CCN(Cc3ccccn3)CC2)cc1,inactive
5,Cc1ccc(C(=O)Nc2cccc(C(F)(F)F)c2)cc1NC(=O)c1ccno1,inactive
6,COc1cnc(-c2ccccn2)nc1Sc1ccccc1Cl,inactive
7,CCOc1ccc(NC(=O)CCc2nnc3ccc(N4CCC5(CC4)OCCO5)nn23)cc1,inactive
8,C[C@H](CO)N1C[C@H](C)[C@@H](CN(C)C(=O)NC2CCCCC2)Oc2c(NS(=O)(=O)c3cn(C)cn3)cccc2C1=O,inactive
9,CC1=CC(=NOC(=O)/C=C/c2ccccc2)C=C(C)C1=O,inactive
10,CCc1ccccc1N(CC(=O)NCc1ccco1)C(=O)c1snc(C(N)=O)c1N,inactive
11,Oc1cccc(/C=N/NC(=S)NCCN2CCOCC2)c1O,inactive
12,Cc1ccc(C(=O)Nc2cccc(C(=O)N/N=C/c3ccccc3F)c2)cc1,inactive
13,Cc1ccc(S(=O)(=O)N2c3ccccc3-c3c(ssc3=S)C2(C)C)cc1,inactive
14,Cc1ccc(S(=O)(=O)N2CCN(C(=O)COC(=O)COc3ccc(Cl)cc3)CC2)c(C)c1,inactive
15,O=C(Nc1nnc(N2CCCCCC2)s1)c1cc(-c2ccc(Br)cc2)on1,inactive
16,O=C(c1ccc(COc2ccccc2Cl)o1)N1CCCC1,inactive
17,Oc1c(N=NC(=S)Nc2ccccc2F)c2ccccc2n1Cc1ccc(F)cc1,inactive
18,COc1ccc(NC(=O)C2CCCN(S(=O)(=O)c3cccc4nonc34)C2)c(OC)c1 (centres undefined),inactive
19,CC1=C(CC(=O)O)c2cc(F)ccc2C1=Cc1ccc(S(C)(=O)=O)cc1,inactive
20,Cc1cc(NCCCn2ccnc2)n2ncc(-c3ccccc3)c2n1,inactive
21,CSc1nc(C)nc2c1c(=O)n(C)c(=O)n2C,inactive
22,Cc1ccc(S(=O)(=O)N2CCCCC2)cc1NC(=O)CNc1ccccc1N1CCCC1=O,inactive
23,COc1ccc(Nc2oc(COc3ccc(Cl)cc3)nc2C#N)cc1,inactive
24,COCC(=O)N1CCC(Oc2ccc(C(=O)N3C[C@H]4CC[C@H]3C4)cc2)CC1,inactive
25,O=C(CCS(=O)(=O)c1ccccc1)Nc1nccs1,inactive
26,COc1ccc(OC)c(NC(=O)COc2coc(CN3CCc4ccccc43)cc2=O)c1,inactive

row,SMILES,outcome
1,O=C(OCc1nc2ccccc2s1)[C@@H]1CCCN1S(=O)(=O)c1ccccc1F,inactive
2,Cn1cccc1/C=C1\CC(C(C)(C)C)C/C(=C\c2cccn2C)C1=O (centres undefined),inactive
3,COc1ccccc1-n1c(-c2ccccc2)n[nH]c1=S,inactive
4,CC(=O)c1ccc(-n2nnnc2SCC(=O)N2CCc3ccccc3C2)cc1,inactive
5,CCN(Cc1ccncc1)C(=O)CCc1ccccc1,inactive
6,Cn1cccc1-c1cc(C(=O)N2CCc3c([nH]c4ccccc34)C2c2ccccn2)[nH]n1 (centres undefined),inactive
7,Cc1ccc(CCNC(=O)Cc2ccc(NC3=NC4CS(=O)(=O)CC4S3)cc2)cc1 (centres undefined),inactive
8,Cn1c(=O)c2ncn(CC(=O)O)c2n(C)c1=O,inactive
9,CCOc1cc(C(=O)OC(C)C(=O)Nc2ncc(Cl)cc2Cl)ccc1OCC(=O)N1CCOCC1 (centres undefined),inactive
10,CC(=O)N1c2ccc(S(=O)(=O)N3CCC(C(=O)N4CCN(c5ccc(Cl)cc5)CC4)CC3)cc2CC1C (centres undefined),inactive
11,O=C1c2cccc3c(O)ccc(c23)C(=O)N1c1ccc(Cl)cc1,inactive
12,C/C(=N\NS(=O)(=O)c1ccc([N+](=O)[O-])cc1)c1cccs1,inactive
13,COc1cccc(/C=N/Nc2ncnc(N)c2[N+](=O)[O-])c1OC,inactive
14,COc1cccc(C(=O)O/N=C(\N)c2ccccn2)c1OC,inactive
15,COc1cccc(-c2nc(NCc3ccccc3)c3ccccc3n2)c1O,inactive
16,O=C(O)c1ccc(-n2cncn2)c([N+](=O)[O-])c1,inactive
17,O=c1c([N+](=O)[O-])cn(Cc2ccccc2)c(=O)n1Cc1ccccc1,inactive
18,COc1cc(C(c2sc3nc(C)nn3c2O)N2CCc3ccccc3C2)cc(OC)c1OC (centres undefined),inactive
19,COc1cccc(C2Nc3ccc4ccccc4c3C3=C2C(=O)CC(C)(C)C3)c1OCC(=O)O (centres undefined),inactive
20,Cc1c(C=O)c2ccccn2c1C(=O)c1ccccc1Cl,inactive
21,Clc1ccc(-c2nnc(NC3=NCCCCC3)o2)cc1,inactive
22,C[C@@H](OC(=O)c1[nH]cnc1C(=O)N1CCc2ccccc2C1)c1ccccc1,inactive
23,COc1ccc(CCNC(=O)CSC(=O)c2ccccc2)cc1OC,inactive
24,O=C(O)c1cn2c3c(ccc(Cl)c3c1=O)OCC2,inactive
25,CCCCN1C2CCCC1CC(NC(=O)C1CCCCC1)C2 (centres undefined),inactive
26,O=C(NCc1ccco1)C1CC(=O)N(c2cccc(Cl)c2)C1 (centres undefined),inactive

row,SMILES,outcome
1,O=C(COC(=O)c1ccc(S(=O)(=O)NCc2ccco2)cc1)Nc1ccc(Cl)cn1,inactive
2,COc1ccc(-n2cc(C(=O)c3ccccc3O)cn2)cc1,inactive
3,CCc1ccc(/C=C2\SC(=S)N(CCCC(=O)NC3=NCCS3)C2=O)cc1,inactive
4,COc1cccc(C(=O)N2CCN(c3nc4cc(C)cc(C)c4cc3C#N)CC2)c1,inactive
5,CCCSc1ccc([C@@H]2[C@H]3C(=O)N(C)C(=O)[C@H]3[C@]3(C(=O)OC)CCCN23)cc1OC,inactive
6,CCCn1c(C)cc(C(=O)CN2C(=O)c3ccccc3S2(=O)=O)c1C,inactive
7,CCSc1nnc(NC(=O)CSc2nnc(-c3c[nH]c4ccccc34)n2CC)s1,inactive
8,CC(=O)c1ccccc1OCC(=O)Nc1cccc(S(=O)(=O)N2CCCC2)c1,inactive
9,O=C(CCCN1C(=O)[C@H]2CC=CC[C@H]2C1=O)NCc1nc(-c2ccc(Cl)cc2)no1,inactive
10,Cc1cccc(-n2c(O)c(C=Nc3c(C)n(C)n(-c4ccccc4)c3=O)c3ccccc3c2=O)n1,inactive
11,COC(=O)C1=C(C)N(c2cc(C)cc(C)c2)/C(=C/c2ccc(O)cc2)C1=O,inactive
12,COc1cc(N)c(Cl)cc1C(=O)NC1CCN(Cc2ccccc2)CC1,inactive
13,Cc1cccc(Nc2nc(Cl)ncc2F)c1C,inactive
14,Cc1ccccc1C(=O)N1CCN(c2ccc(NC(=O)c3cccs3)cc2)CC1,inactive
15,COc1cc(OC)cc(C(=O)N[C@H](C(=O)OCC(=O)c2ccc(C)c([N+](=O)[O-])c2)C(C)C)c1,inactive
16,CCOC(=O)Oc1c(OC)cc(C(=O)O[C@@H]2C[C@@H]3CN4CCc5c([nH]c6cc(OC)ccc56)[C@H]4C[C@@H]3[C@H](C(=O)OC)[C@H]2OC)cc1OC,inactive
17,CCOC(=O)c1cc(-c2ccccc2)n(CC(=O)Nc2cccc(OC)c2)c1C,inactive
18,CCOC(=O)c1nc(NCc2ccccc2F)c2ccccc2n1,inactive
19,COCCn1c(C)cc(C(=O)COc2ccc(C)nc2[N+](=O)[O-])c1C,inactive
20,COC(=O)c1[nH]c2ccc(C)cc2c1NC(=O)NC1CCCCC1,inactive
21,CN(CC(=O)Nc1cccnc1)S(=O)(=O)c1ccc(Br)cc1,inactive
22,COc1ccccc1OCc1ccc(C(=O)c2ccccc2)cc1,inactive
23,COc1cc(C2CC(=O)N3CN(Cc4ccccc4)CSC3=C2C#N)ccc1OCc1ccccc1 (centres undefined),inactive
24,O=C(O)C1CC(=O)N(c2ccc(Br)cc2)C1 (centres undefined),inactive
25,CNS(=O)(=O)c1cccc(C(=O)OCC(=O)c2ccc3c(c2)OCCO3)c1,inactive
26,COc1ccc(OC)c2[nH]c(=O)c(CCNC(=O)c3ccc(S(=O)(=O)N(C)C)cc3)cc12,inactive
